HT1080 IDH1KD tx: HT-1080 IDH1 knockdown cell toxicity (counter line); AID 686971; 360,000 tested, 2% active; Potency, µM (top dose mostly 46.1 µM), for inactives: at the top dose activity, negative = toxicity, hits mostly cytotoxic; HT-1080 IDH1 knockdown viability, ATP luminescence, 48 h;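 also: potency is read from the fitted curve at half-maximal effect; 0% = DMSO wells and -100% = cell-free medium wells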
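Luminescent ATP read-out (CellTiter-Glo, 10 min at room temperature) after 48 h compound exposure at 37 °C gave viability of IDH1-knockdown HT-1080 cells. Activity was normalised to DMSO and cell-free wells, then fitted as concentration-response curves.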
DT40 TDP1 CPT: DT40-hTDP1 cell growth loss with CPT; chicken DT40 Tdp1-/-;hTDP1 cells + 20 nM CPT, ATP luminescence, 48 h; Potency, µM (series often up to 46.2 µM), for the others: at the highest dose activity change, negative = growth inhibition, actives largely listed as inhibitors; 420,000 tested, 12% active; AID 686979; also: potency is read from the fitted curve at half-maximal effect; nearly all actives have a fitted effect of over 55% in size
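Chicken DT40 Tdp1-/- cells stably complemented with human TDP1 were seeded at 400 cells/well in medium containing 20 nM camptothecin, exposed to pin-transferred compounds, and grown at 37 °C for at least 48 hr. Viability was read as ATP luminescence.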
IL-1B inflam inh: blocks inflammasome-driven IL-1 beta release. THP-1 LPS/ATP IL-1B secretion, AlphaLISA, 16 h; stronger effect = lower value. 360,000 tested, 4.7% active. activity change, % at 57.5 µM; in the data active = activity change below about -50%; inconclusive = mostly about -30% to -49%
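THP-1 cells pretreated 1 hr with compounds (up to 57.5 uM final), then stimulated with LPS (250 ng/mL final) plus ATP (1.25 mM final); secreted IL-1B measured by AlphaLISA after 16 hr, decreased signal indicating inhibition.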
TDP1 cell noCPT: qHTS for Inhibitors of human tyrosyl-DNA phosphodiesterase 1 (TDP1): qHTS in cells in absence of CPT | Potency, µM (titrated, usually from 46.2 µM), without a hit: at the top dose activity change, negative = growth inhibition, hits mostly inhibitors | 420,000 tested, 15% active | DT40 Tdp1-/- hTDP1 cells, no CPT, ATP luminescence, 48 h; also: potency is read from the fitted curve at half-maximal effect; nearly all actives have a fitted effect of over 55% in size
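Growth kinetics read by CellTiter-Glo luminescence after ≥48 hr at 37 °C. Cells: DT40 Tdp1-/- stably carrying human TDP1, 400 per well, compound exposure in the absence of CPT (DMSO vehicle).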
HT1080-NT tox: kills 2HG-producing HT-1080-NT fibrosarcoma cells | HT-1080-NT fibrosarcoma viability, CellTiter-Glo ATP luminescence, 48 h | Potency, µM (top dose mostly 46.1 µM), for the others: at the top dose activity, negative = less viability, most hits filed as cytotoxic | 360,000 tested, 1.6% active | AID 686970;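 also: NT is the 2HG producing partner of a matched IDH1 knockdown line; potency is read from the fitted curve at half-maximal effect; 0% = DMSO-treated cells and -100% = media-only wells without cells; nearly all actives have a fitted effect of over 55% in size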
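Compounds were tested in concentration-response format on HT-1080-NT cells for 48 hours at 37 degrees C. Cell viability came from CellTiter-Glo luminescence; curves were classified by r2, response magnitude and activity.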
Numbers without * were called inactive; i = inactive; ? = inconclusive; / = not tested or not shown. This is a sample that favours compounds with a hit; in the whole collection about 19% have one here. Unless noted, calls follow the shape of the dose curve; as a rule, active = well fitted curve in the direction sought with a large enough effect; inconclusive = small, poorly fitted or top-dose-only effect, or another doubt; inactive = no such curve, though single readings can be large; an effect the other way counts as inactive or inconclusive. Unless noted, % is scaled to controls: 0 for no effect and ±100 for the full control effect.

SMILES	HT1080 IDH1KD tx	DT40 TDP1 CPT	IL-1B inflam inh	TDP1 cell noCPT	HT1080-NT tox
COC(=O)c1ccc2c(c1)sc(=NC(=O)CCS(=O)(=O)c1ccccc1)n2C	8.9%	?	-21.3	?	10.5%
N=C1C(c2nc3ccccc3s2)=C(O)CN1Cc1ccccc1	?	7.31µM*	-0.1	4.61µM*	?
COc1cc2sc3ccc(-c4ccc(N(C)C)nc4)cc3c(=O)c2cc1OC	16.7%	5.8µM*	21.3	5.8µM*	10.9%
Cc1ccc(CC(=O)NCC(c2ccco2)N(C)C)cc1C (stereo unspecified)	14.3%	11.4%	51.5	9.1%	-8.0%
COc1cc(=O)n2c(c1C(=O)NC(C)c1ccco1)CCN(C(=O)c1cc(C)cc(C)c1)CC2 (stereo unspecified)	/	1.7%	/	-1.2%	/
COc1ccc(C(CCN2CCOCC2)c2c(OC)cc(OC)c3c(-c4ccccc4)cc(=O)oc23)cc1 (stereo unspecified)	?	6.51µM*	?	8.2µM*	-19.5%
CCc1ccc(-c2cc(C(F)(F)F)n3nc(C(=O)Nc4cnn(Cc5ccc(C)cc5)c4)cc3n2)s1	3.16µM*	5.01µM*	-27.3	5.01µM*	?
COc1ccccc1NC1=C(Cl)C(=O)N(c2ccccc2)C1=O	19.2%	7.5%	23.0	2.8%	7.1%
CC(C)(C)OC(=O)N1CCC(c2c(C(=O)NCc3ccccc3)cnn2-c2ccc(F)cc2)CC1	/	23.1µM*	/	18.4µM*	/
COc1ccc(-c2csc3ncnc(N4CCN(c5ccccc5)CC4)c23)cc1	?	?	-22.1	?	-20.2%
O=C(C1CCCN(S(=O)(=O)c2cccc3cccnc23)C1)N1CCN(c2ccc(F)cc2)CC1 (stereo unspecified)	-4.1%	23.1µM*	6.9	?	-4.1%
COc1ccc(CC(=O)N2CCc3cc(OC)c(OC)cc3C2C)c(OC)c1 (stereo unspecified)	-5.0%	?	21.6	?	1.1%
CN(C)c1ccc(C=c2c3ccccc3n3c2c2c([n+]3C)CCCC2)cc1	6.51µM*	0.411µM*	-110.8*	0.326µM*	?
Cc1ccc(C2CC(C(F)(F)F)n3nc(C(=O)NCc4ccco4)cc3N2)cc1 (stereo unspecified)	-13.2%	-22.2%	4.6	-26.6%	-15.8%
Cc1cc(=O)oc2ccc(OCC(=O)NCc3ccco3)cc12	0.0%	-0.2%	-29.9	-1.4%	10.6%
O=S(=O)(O)c1ccc(Cl)c(Cl)c1	8.4%	0.0%	8.3	-10.0%	1.6%
Cc1cc(=O)oc2c(C)c(OCC(=O)NCCCN3CCOCC3)ccc12	0.2%	5.0%	7.8	4.5%	16.9%
CCOC(=O)NC1CCc2cc(OC)c(OC)c(OC)c2-c2ccc(SC)c(=O)cc21 (stereo unspecified)	0.103µM*	0.0103µM*	44.7	0.0164µM*	0.0092µM*
CNC(=O)Cn1nc(-c2ccc(C)cc2)c2ccccc2c1=O	-11.3%	?	23.8	14.6µM*	-12.1%
COc1ccc(Cl)cc1NC(=O)N1CCN(c2ccccc2OC)CC1	-12.7%	?	-3.7	?	-5.3%
CN(CC(=O)Nc1cccnc1)S(=O)(=O)c1ccc(Br)cc1	9.3%	-24.3%	i	-20.2%	4.2%
N#Cc1sc(=O)[nH]c1Cl	11.7%	2.7%	4.7	-16.6%	16.8%
CN1C(=O)C(C)(C)c2cc(S(=O)(=O)NCc3ccc(C(=O)NCc4ccco4)cc3)ccc21	-7.3%	-29.9%	-19.6	?	-1.3%
COc1cccc(Cn2c(-c3nonc3N)nc3ccccc32)c1	2.06µM*	2.91µM*	50.1	2.91µM*	2.59µM*
Cn1ncc(Cl)c1C(=O)Nc1ccncc1	2.3%	-3.1%	?	-10.8%	6.7%
SMILES	HT1080 IDH1KD tx	DT40 TDP1 CPT	IL-1B inflam inh	TDP1 cell noCPT	HT1080-NT tox
Cc1cccc(Cl)c1NC(=O)N1CCN(c2ccnc3cc(Cl)ccc23)CC1	-18.0%	?	-11.1	13µM*	-2.2%
Clc1ccccc1C(c1ccccc1)(c1ccccc1)n1ccnc1	?	8.05µM*	-24.0	10.1µM*	?
O=C(CSc1ncc(CO)n1Cc1ccccc1)Nc1ccc(C(F)(F)F)cc1	/	14.6µM*	/	23.1µM*	/
Cc1cc(Nc2ccccc2C)nc(-n2nc(C)cc2C)n1	/	4.61µM*	/	5.17µM*	/
C[C@H]1CN([C@@H](C)CO)S(=O)(=O)c2ccc(Br)cc2O[C@H]1CN(C)S(=O)(=O)c1ccccc1	-6.8%	16.4µM*	7.8	16.4µM*	-9.6%
CCCCN(C)CCNC(=O)c1c[nH]c2ccc(S(=O)(=O)N(CC)CC)cc2c1=O	12.3%	-20.1%	-22.8	-5.9%	11.2%
CC1CCN(C(C)C(=O)Nc2cc(S(=O)(=O)N3CCCCC3)ccc2Cl)CC1 (stereo unspecified)	6.4%	?	-17.1	?	0.4%
CCc1ccc(S(=O)(=O)c2nnn3c2nc(N2CCCC2)c2sccc23)cc1	/	-14.8%	/	-1.6%	/
COCCCNc1oc(/C=C/c2cc(OC)c(OC)c(OC)c2)nc1C#N	/	?	/	23.1µM*	/
Cc1ccc(C(=O)CC(=O)COc2ccc(Cl)cc2)cc1	?	?	0.0	14.6µM*	?
COc1ccc(-c2ccc(NS(=O)(=O)c3ccc(C(C)=O)cc3)cc2)nn1	/	-28.2%	/	-21.9%	/
O=S(=O)(c1ccc(F)cc1)c1nc(-c2ccccc2F)oc1N1CCCCC1	-11.9%	?	-10.9	?	-6.7%
COC1=CC(=O)OC(c2cccc(C#N)c2)C1 (stereo unspecified)	13.9%	-4.3%	-19.1	20.8%	11.8%
O=C(OCc1c(F)cccc1Cl)c1cccnc1Cl	-7.6%	0.9%	15.8	0.8%	7.2%
COc1ccccc1Cn1c(CNS(=O)(=O)c2ccc(C(C)C)cc2)nc2cccnc21	/	?	/	23.1µM*	/
O=c1[nH]c(=O)n(C2OC(CO)C(O)C2O)cc1F (stereo unspecified)	0.92µM*	0.146µM*	-13.4	0.0366µM*	10.3µM*
COc1ccc(CNC(=O)C2CCN(C(=O)Cc3ccccc3)CC2)cc1	14.6%	1.2%	3.6	-4.5%	21.9%
O=c1oc(CCCO)cc2ccc(C#CC3(O)CCCCC3)cc12	2.0%	?	26.4	18.4µM*	-3.8%
COc1ccc(-c2csc3ncnc(N4CCN(c5ccc(OC)cc5)CC4)c23)cc1	-0.6%	23.1µM*	58.1	13µM*	-27.5%
Cc1ccc2c(=O)[nH]c(Cc3ccccc3C(=O)O)nc2c1	-2.3%	?	-7.0	18.4µM*	0.0%
COC(=O)[C@H](CC(C)C)NC(=O)N1CCN(c2cccc(C(F)(F)F)c2)CC1	1.6%	?	5.9	-5.5%	-6.2%
COC(=O)c1cc2sccc2n1CC(=O)Nc1cc(OC)cc(OC)c1	-29.2%	-19.1%	-12.1	-24.5%	?

Bioassay records from PubChem BioAssay.
